From PubChem
HP1b binding inh = HTS for Inhibitors of HP1-beta Chromodomain Interactions with Methylated Histone Tails. Chromobox protein homolog 1 (Homo sapiens), P83916. AlphaScreen HP1-beta / biotin-H3K9me3 peptide binding. Potency, µM (titrated, usually from 114 µM), actives largely listed as inhibitors. 390,000 tested, 0.56% active. AID 540317, 2011; further: nearly all actives have a fitted effect of over 70% in size
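HP1-beta protein (50 nM final) preincubated 30 min at room temperature with biotinylated H3(1-18)K9me3 peptide (50 nM) in PBS pH 7.4, 0.01% Tween-20, then compound added for 30 min. AlphaScreen streptavidin donor/nickel chelate acceptor beads (10 ug/mL final), 30 min dark, luminescence read.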
BAZ2B inh = qHTS Assay for Inhibitors of BAZ2B; AlphaScreen BAZ2B-H3K14Ac peptide displacement; Potency, µM (doses to about 114 µM), actives largely listed as inhibitors; 360,000 tested, 4.4% active; AID 504333, 2011; further: nearly all actives have a fitted effect of over 60% in size
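Multi-concentration screen (max 110 uM) measuring displacement of acetylated histone H3 peptide from BAZ2B by AlphaScreen, using 50 nM protein, 50 nM peptide and 10 ug/mL streptavidin donor plus Ni-chelate acceptor beads.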
G9a inh = qHTS Assay for Inhibitors of Histone Lysine Methyltransferase G9a; Histone-lysine N-methyltransferase EHMT2 (Homo sapiens), Q96KQ7; G9a H3K9 monomethylation, AlphaScreen, 2 h; Potency, µM (doses to about 102 µM), actives largely listed as inhibitors; 350,000 tested, 8.8% active; AID 504332, 2011; further: nearly all actives have a fitted effect of over 75% in size
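Using a bead-based AlphaScreen, monomethylated H3K9 product from 2 h room-temperature reactions (G9a 20 nM, peptide 500 nM, SAM 20 uM) was detected with 0.5 ug/mL rabbit anti-H3K9me1 antibody.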
CtBP-E1A blk = qHTS Assay for Inhibitors of the CtBP/E1A Interaction | 340,000 tested, 0.49% active | activity change, % (test concentration not listed) | AID 651724, 2012 | AlphaScreen GST-E1A/His-CtBP binding, 1536-well; active compounds read low; in the data active means activity change below about -65%; inconclusive means mostly about -30% to -63%
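Protein mix (5X: 125 nM each GST-E1A, His-CtBP) was incubated with pinned compound 2 h at 37 deg C in dark, in 50 mM Tris pH 8.0 buffer with 300 mM NaCl. Glutathione donor and nickel acceptor beads followed; AlphaScreen signal read after 1 h.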
Six1-Eya2 blk = qHTS Assay for Inhibitors of the Six1/Eya2 Interaction. Homeobox protein SIX1 (Homo sapiens) + Protein phosphatase EYA2 (Homo sapiens), …. AID 651725, 2012. 360,000 tested, 0.56% active. activity change, % (test concentration not listed). AlphaScreen GST-Six1/His-Eya2 binding, biochemical; active compounds read low; in the data active means activity change below about -65%; inconclusive means mostly about -30% to -63%
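GST-Six1 + His-Eya2 (5X stock: 250/500 nM); Tris pH 8.0, 300 mM NaCl, 0.05% BSA, 0.02% Tween 20; GSH donor/Ni acceptor beads; 1 h 37 °C dark; AlphaScreen readout.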
JMJD2A Tudor inh = qHTS Assay for Inhibitors of JMJD2A-Tudor Domain | AlphaScreen JMJD2A-Tudor / H3K4me3 peptide binding | Potency, µM (top dose mostly 114 µM), hits mostly inhibitors | 390,000 tested, 4.4% active | AID 504339, 2011; further: nearly all actives have a fitted effect of over 50% in size
Target sequence (O75164 whole entry, looked up, the tested form may be a part): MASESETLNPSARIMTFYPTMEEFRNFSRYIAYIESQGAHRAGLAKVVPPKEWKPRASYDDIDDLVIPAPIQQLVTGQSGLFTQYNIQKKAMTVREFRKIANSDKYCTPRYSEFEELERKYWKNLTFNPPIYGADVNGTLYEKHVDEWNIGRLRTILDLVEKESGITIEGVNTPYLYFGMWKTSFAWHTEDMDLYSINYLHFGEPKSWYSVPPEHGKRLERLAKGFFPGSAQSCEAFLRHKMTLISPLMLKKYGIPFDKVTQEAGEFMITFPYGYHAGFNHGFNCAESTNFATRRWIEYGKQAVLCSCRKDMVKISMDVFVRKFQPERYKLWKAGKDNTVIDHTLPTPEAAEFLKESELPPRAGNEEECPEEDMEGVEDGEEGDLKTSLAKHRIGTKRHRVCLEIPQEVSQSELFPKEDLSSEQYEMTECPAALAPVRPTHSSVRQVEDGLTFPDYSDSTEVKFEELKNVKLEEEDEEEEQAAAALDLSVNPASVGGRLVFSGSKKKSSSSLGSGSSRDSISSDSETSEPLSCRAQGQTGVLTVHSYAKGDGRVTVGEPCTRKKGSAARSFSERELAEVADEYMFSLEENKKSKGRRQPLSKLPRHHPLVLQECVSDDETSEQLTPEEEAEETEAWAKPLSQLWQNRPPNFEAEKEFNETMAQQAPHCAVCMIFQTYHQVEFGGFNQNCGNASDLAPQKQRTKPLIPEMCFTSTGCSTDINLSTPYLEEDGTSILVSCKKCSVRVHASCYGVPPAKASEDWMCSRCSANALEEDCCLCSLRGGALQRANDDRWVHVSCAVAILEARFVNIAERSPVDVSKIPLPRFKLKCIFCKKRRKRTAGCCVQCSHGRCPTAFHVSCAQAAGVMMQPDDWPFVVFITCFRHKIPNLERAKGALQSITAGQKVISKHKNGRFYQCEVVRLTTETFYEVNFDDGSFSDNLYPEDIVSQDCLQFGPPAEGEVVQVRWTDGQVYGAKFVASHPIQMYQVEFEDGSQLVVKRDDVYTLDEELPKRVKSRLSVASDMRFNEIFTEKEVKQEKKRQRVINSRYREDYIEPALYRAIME
Of the large screens only hits and unclear results are named; the others gave an inactive call. In the library only some 10% were active in any assay of this set; here they are far more common. Unless noted, the call rests on the fitted dose curve; in most records, active means well fitted inhibition curve with a large enough effect; inconclusive means small, poorly fitted or top-dose-only effect; inactive means no such curve, though single readings can be large or run the other way.

COc1cccc(-c2nc(NC3CCCC3)c3ccccc3n2)c1O	BAZ2B inh 35µM, G9a inh inconclusive, JMJD2A Tudor inh inconclusive
O=C(Nc1ccccc1)Nc1ccc2snnc2c1	none
Cc1ccccc1C(=O)Nc1ccc(S(=O)(=O)N2CCN(C)CC2)cc1	none
CC(=O)c1cccc(S(=O)(=O)NCCC(=O)Nc2ccc(S(N)(=O)=O)cc2)c1	G9a inh 50.1µM
COc1ccc(NC(=O)C(c2ccccc2F)n2c(=O)c(-c3cc4ccccc4[nH]3)nc3ccccc32)cc1 (centres undefined)	none (no result: HP1b binding inh, BAZ2B inh, G9a inh, JMJD2A Tudor inh)
CC(C)CC(=O)N1CCN(C(=O)c2ccc(-c3ccccc3)cc2)CC1	none
Oc1cc2ccccc2cc1-c1n[nH]c(=S)n1Cc1ccco1	BAZ2B inh inconclusive, G9a inh 1.6µM, JMJD2A Tudor inh inconclusive
CCN1C(=NCC(C)C)N[C@@H](c2cccc(C(F)(F)F)c2)C(C(=O)OC)=C1C	BAZ2B inh inconclusive, JMJD2A Tudor inh 18µM
COc1ccc(OC)c(S(=O)(=O)ON2C(=O)c3ccccc3C2=O)c1	HP1b binding inh inconclusive, G9a inh 1.41µM, JMJD2A Tudor inh 89.1µM
COc1cc(CNc2ccc3[nH]c(=O)[nH]c3c2)cc(Br)c1OCC(=O)NC(C)(C)C	BAZ2B inh 39.8µM, JMJD2A Tudor inh 56.2µM
CC1=C(C#N)c2nc(N)c(C#N)c(C)c2/C1=C\c1ccc(OCC(=O)O)c(Cl)c1	HP1b binding inh inconclusive, BAZ2B inh 50.1µM, G9a inh 22.4µM, CtBP-E1A blk inconclusive, Six1-Eya2 blk inconclusive, JMJD2A Tudor inh 20µM
O=C(COc1ccccc1)Nc1ccccc1F	none
CCN(CC)C(=O)Cn1cc(S(=O)(=O)CC(=O)Nc2ccc(F)cc2)c2ccccc21	none (no result: BAZ2B inh, G9a inh)
COc1ccccc1/C=C/C(=O)c1cc(Br)ccc1OC(=O)c1ccco1	JMJD2A Tudor inh 56µM (no result: BAZ2B inh, G9a inh)
CCOc1ccc(-n2c([S-])c(C(=O)Nc3ccc(S(=O)(=O)N4CCOCC4)cc3)[n+]3cc(C(N)=O)ccc23)cc1	G9a inh inconclusive
O=S(=O)(Nc1ccc(O)c(Sc2nc3ccccc3s2)c1)c1cc(Cl)ccc1Cl	BAZ2B inh inconclusive, G9a inh 11µM, JMJD2A Tudor inh inconclusive (no result: CtBP-E1A blk, Six1-Eya2 blk)
Cc1ccc(-n2nc3c(N4CCC(C(=O)NC(C)C)CC4)nnc(C)c3c2C)cc1	none (no result: CtBP-E1A blk, Six1-Eya2 blk)
C=CCNC(=O)CCCOc1cc(C)ccc1C	JMJD2A Tudor inh inconclusive
Cc1nnc(SCc2cc(=O)[nH]c(=S)[nH]2)s1	BAZ2B inh inconclusive, G9a inh 28.2µM, JMJD2A Tudor inh inconclusive
CCOC(=O)c1ccc(N=c2scc(C)n2CC)cc1	HP1b binding inh inconclusive, BAZ2B inh 39.8µM, G9a inh 22.4µM, JMJD2A Tudor inh 39.8µM
Cc1ccc(S(=O)(=O)C(CNC(=O)C(=O)NCCc2ccccc2)c2cccs2)cc1 (centres undefined)	none (no result: CtBP-E1A blk, Six1-Eya2 blk)
CCCN1CCN(S(=O)(=O)c2ccc(-n3cnnn3)cc2)CC1	G9a inh 50µM
CN(CCOCCOc1ccc(Cl)cc1Br)Cc1ccccc1	none
CC(NC(=O)Cn1ccc2cc(S(=O)(=O)N3CCCCCC3)ccc21)c1ccccc1 (centres undefined)	none (no result: CtBP-E1A blk, Six1-Eya2 blk)
O=C(Nc1ccnc(-c2ccncc2)n1)C1CC1	none
CC(C)CNC(=O)C1Nc2ccc(C(F)(F)F)cc2C2C=CCC12 (centres undefined)	none (no result: BAZ2B inh, G9a inh)
N#CCCCSc1ncccc1-c1nc2ccccc2[nH]1	G9a inh 16µM
NC(Cc1c[nH]c2ccccc12)C(=O)NCc1ccccc1 (centres undefined)	none (no result: G9a inh)
